Source: the supplement of paper PMC4466236
In all, about 33,000 sequences were measured (“E-score (dimensionless, -0.5 to 0.5)”: median about -0.058, highest 2% from about 0.35 on). Many of the other results were omitted from the sample, so the highest values are more common in it than they were.

System: MvaT
Assay: PBM 8-mer E-score (mean of HK and ME arrays) (E-score (dimensionless, -0.5 to 0.5)); higher = stronger relative binding preference
Procedure, shortened: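 Full-length P. aeruginosa MvaT, with glutathione S-transferase fused to its N-terminus (cloned into pTH6838 by isothermal assembly), was tested by protein binding microarray using a previously described protocol. Two universal double-stranded 60-mer arrays (ME and HK) were used, each with a constant 25-mer primer region and a variable 35-mer region covering all 8-mers. The rank-based 8-mer E-score (-0.5 to 0.5) is the mean of the two arrays, parsed with a custom Python script.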

| Sequence | PBM 8-mer E-score |
| --- | --- |
| AGATATTC | 0.209 |
| CTGTCCTA | -0.112 |
| CGAATATA | 0.355 |
| ACTTATAG | 0.251 |
| CTAACTTC | 0.168 |
| CGGAGCCA | -0.2 |
| TAATTAGA | 0.353 |
| CGAAATAA | 0.374 |
| GGGACGGA | -0.273 |
| GTAACTGA | 0.199 |
| AAAAGTTG | 0.221 |
| ACTTGGAC | 0.0426 |
| AGCAGGCC | -0.328 |
| CGCTGTAC | -0.228 |
| GGTCCGAA | -0.0643 |
| CTTATAAG | 0.394 |
| AATAACAC | 0.331 |
| CAAAGGTA | -0.113 |
| AACTTATC | 0.351 |
| GGTAATAA | 0.335 |
| TTAAAAAA | 0.305 |
| AAAAATAC | 0.158 |
| GGAATATA | 0.329 |
| AATACGGG | -0.0239 |

| Sequence | PBM 8-mer E-score |
| --- | --- |
| ATTATTTC | 0.352 |
| AGTAATAG | 0.213 |
| ATATATAC | 0.464 |
| GATATCAC | 0.119 |
| AATAACTA | 0.348 |
| AGCTCGGA | -0.141 |
| CCTTTAAA | 0.211 |
| AACATACA | 0.36 |
| AATAACAA | 0.38 |
| CATATTGA | 0.264 |
| AGCTAAGA | -0.0322 |
| GCTGCCAA | -0.0483 |
| CGGTAGCC | -0.317 |
| GTATTTCA | 0.223 |
| GACTTATA | 0.312 |
| GGCATATA | 0.217 |
| CACATTAA | 0.305 |
| GCGTGAAC | -0.168 |
| CCACGCGC | -0.112 |
| ACAAATGC | 0.0069 |
| AGTTACTG | 0.282 |
| CTGCGCAA | -0.0818 |
| AGAGTTCG | 0.00443 |
| CCGTGCCC | -0.184 |

| Sequence | PBM 8-mer E-score |
| --- | --- |
| ATTCCGGA | 0.138 |
| AAAAAGAG | 0.0446 |
| AACGCCAG | -0.15 |
| AAATACTG | 0.244 |
| CAATTAAA | 0.305 |
| GGTGCGCA | -0.0657 |
| ATAATGCA | 0.36 |
| CCAGGTCA | -0.141 |
| AGGCTTAC | -0.247 |
| CTGTTACA | 0.111 |
| CTTCGTGC | -0.0984 |
| GGATATAA | 0.307 |
| CCTTAAAA | 0.0816 |
| TAAATACA | 0.35 |
| CTCGTCGC | -0.208 |
| AGTAATTA | 0.421 |
| ATGATATG | 0.199 |
| ACTTATCA | 0.196 |
| TACTTATA | 0.389 |
| ATCCTATA | 0.189 |
| AATTATAG | 0.37 |
| TATTCTGA | 0.132 |
| AAAGTTGT | 0.264 |
| AATTCTGG | 0.076 |

| Sequence | PBM 8-mer E-score |
| --- | --- |
| AATTGGTG | 0.0491 |
| ACAGGAAA | 0.0933 |
| GGATTAAC | 0.111 |
| CCGTTCGC | -0.222 |
| GTATAAGA | 0.278 |
| AACTATTA | 0.399 |
| ATCTATTA | 0.301 |
| AAAATACG | 0.184 |
| TAAAAATA | 0.3 |
| CCTGCCTC | -0.249 |
| AAAGTAGG | 0.0451 |
| CTAATCAG | -0.0597 |
| CGTATAAC | 0.113 |
| TAGAATAA | 0.306 |
| GCGATTCC | -0.0999 |
| AAATATCC | 0.253 |
| CATATTTC | 0.26 |
| TAATTCAA | 0.346 |
| CATATTCG | 0.173 |
| CATACTAA | 0.198 |
| TAGGGCAA | -0.0392 |
| ACAGGACT | -0.164 |
| ACGTATTA | 0.356 |
| GTATAATA | 0.416 |
